Data taken from PubChem BioAssay AID1159580 (chemical genetic matrix, 2015).
The campaign covered roughly 5,500 compounds. About 2,000 (36%) were called active. Roughly 18% stayed inconclusive and do not appear here. Rule as the data show it: active = normalized growth mostly below about 0.91 (no sharp cut-off); inconclusive = no clear call, values can overlap the other calls; inactive = mostly above about 0.92. Some of the results follow.

Assay: chemical genetic growth profiling, strain panel (AID 1159580);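 also: tested at 20 µM; growth read once vehicle control cultures reached saturation at 30 °C; 1 = growth at the plate median or of vehicle wells; lower values mean less growth of the strain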
Details: S. cerevisiae deletion strains, growth OD
[1] = locus YHR030C, strain SLT2, active compounds read low
[2] = locus YJL095W, strain BCK1, active compounds read low

Measured: normalized growth

COc1ccc(-c2cc(=O)c3c(O)c(OC)c(OC)cc3o2)cc1O
inactive: locus YBR021W, strain FUR4, active compounds read low 0.907 | locus YBR229C, strain ROT2, active compounds read low 1.01 | locus YCL029C, strain bik1, active compounds read low 0.937 | locus YDL035C, strain GPR1, active compounds read low 0.929 | locus YDL074C, strain BRE1, active compounds read low 0.878 | locus YDL101C, strain DUN1, active compounds read low 0.997 | locus YDL134C, strain PPH21, active compounds read low 1 | locus YDL185W, strain tfp1, active compounds read low 0.96 | locus YDL192W, strain arf1, active compounds read low 0.951 | locus YDR101C, strain arx1, active compounds read low 0.926 | locus YDR150W, strain NUM1, active compounds read low 0.997 | locus YDR162C, strain NBP2, active compounds read low 1 | locus YDR318W, strain mcm21, active compounds read low 0.99 | locus YDR388W, active compounds read low 0.99 | locus YDR502C, strain sam2, active compounds read low 0.953 | locus YEL061C, strain CIN8, active compounds read low 1 | locus YER110C, active compounds read low 0.974 | locus YER155C, strain BEM2, active compounds read low 1.01 | locus YER167W, strain BCK2, active compounds read low 0.979 | locus YGL078C, strain dbp3, active compounds read low 0.944 | locus YGL086W, strain mad1, active compounds read low 0.935 | locus YGL248W, strain PDE1, active compounds read low 0.993 | locus YGR078C, strain PAC10, active compounds read low 0.969 | locus YGR135W, strain pre9, active compounds read low 0.971 | locus YGR229C, strain SMI1, active compounds read low 0.893 | locus YGR252W, strain gcn5, active compounds read low 0.994 | [1] 0.998 | locus YHR079C, strain IRE1 (second series), active compounds read low 0.978 | locus YHR094C, strain hxt1, active compounds read low 0.995 | locus YHR129C, strain ARP1, active compounds read low 0.978 | locus YHR200W, strain rpn10, active compounds read low 0.985 | locus YIL066C, strain RNR3, active compounds read low 0.964 | locus YIL073C, strain SPO22, active compounds read low 0.873 | locus YIL125W, strain kgd1, active compounds read low 0.959 | locus YIR030C, strain dcg1, active compounds read low 0.993 | [2] 0.991 | locus YJL134W, strain LCB3, active compounds read low 0.998 | locus YJL168C, strain set2, active compounds read low 0.993 | locus YJL187C, strain SWE1 (second series), active compounds read low 0.952 | locus YJR043C, strain POL32, active compounds read low 0.954 | locus YJR075W, strain HOC1, active compounds read low 0.983 | locus YKL009W, strain mrt4, active compounds read low 0.943 | locus YKL068W, active compounds read low 0.969 | locus YKL085W, strain MDH1 (second series), active compounds read low 0.985 | locus YKL085W, strain MDH1, active compounds read low 0.985 | locus YKL190W, strain CNB1, active compounds read low 1.01 | locus YKR001C, strain vps1, active compounds read low 0.943 | locus YLR039C, strain RIC1, active compounds read low 0.96 | locus YLR058C, strain SHM2, active compounds read low 1 | locus YLR102C, strain apc9, active compounds read low 0.988 | locus YLR262C, strain YPT6, active compounds read low 0.989 | locus YLR268W, strain sec22, active compounds read low 0.902 | locus YLR330W, strain CHS5, active compounds read low 0.983 | locus YLR342W, strain FKS1 (second series), active compounds read low 0.944 | locus YLR371W, strain rom2, active compounds read low 0.985 | locus YLR418C, strain cdc73, active compounds read low 0.928 | locus YML016C, strain PPZ1, active compounds read low 1 | locus YML032C, strain rad52, active compounds read low 0.971 | locus YML124C, strain tub3, active compounds read low 0.998 | locus YMR078C, strain ctf18, active compounds read low 0.988 | locus YMR223W, strain ubp8, active compounds read low 0.99 | locus YMR263W, strain SAP30, active compounds read low 1.05 | locus YMR307W, strain GAS1, active compounds read low 0.998 | locus YNL067W, strain RPL9B, active compounds read low 0.965 | locus YNL153C, strain GIM3, active compounds read low 0.969 | locus YNL233W, strain BNI4, active compounds read low 0.928 | locus YNL271C, strain bni1, active compounds read low 0.993 | locus YNL298W, strain CLA4, active compounds read low 0.996 | locus YNL307C, strain MCK1, active compounds read low 0.975 | locus YNR052C, strain pop2, active compounds read low 0.973 | locus YOL012C, strain htz1 1.07 | locus YOL147C, strain pex11, active compounds read low 0.97 | locus YOR061W, strain CKA2, active compounds read low 0.98 | locus YOR069W, strain VPS5, active compounds read low 0.999 | locus YOR136W, strain idh2, active compounds read low 0.98 | locus YOR144C, strain elg1, active compounds read low 0.991 | locus YOR184W, strain ser1, active compounds read low 0.897 | locus YOR316C, strain cot1, active compounds read low 0.991 | locus YPL055C, strain LGE1, active compounds read low 0.941 | locus YPR119W, strain clb2, active compounds read low 0.995 | locus YPR141C, strain kar3, active compounds read low 1 | locus YPR163C, strain tif3, active compounds read low 0.992 | locus YPR167C, strain met16, active compounds read low 0.991 | strain wtn01, active compounds read low 0.92
active: locus YNL250W, strain rad50, active compounds read low 0.89

COc1ccc(-c2cc(=O)c3c(O)cc(OC)cc3o2)cc1
inactive: [1] 0.924 | locus YHR079C, strain IRE1, active compounds read low 0.925 | [2] 0.931 | locus YJR066W, strain TOR1, active compounds read low 0.874 | locus YLR113W, strain HOG1, active compounds read low 0.905 | locus YNL183C, strain NPR1, active compounds read low 0.887 | locus YOR231W, strain MKK1, active compounds read low 0.919 | locus YPL256C, strain CLN2, active compounds read low 0.94
